IL1B secr inh: inflammasome signaling inhibition, IL-1 beta readout. AID 743279. 4.7% of 360,000 active. THP-1 LPS/ATP IL-1B secretion, AlphaLISA, 16 h; hits give low values. activity change, % at 57.5 µM; in the data active = activity change below about -50%; inconclusive = mostly about -30% to -49%
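Secreted IL-1B measured by AlphaLISA bead assay after 16 h compound exposure of THP-1 cells; compounds (final up to 57.5 uM) added 1 h before LPS (250 ng/mL) and ATP (1.25 mM) stimulation; lower signal means less secretion.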
RORgamma inh: inhibitors of mouse ROR gamma transcriptional activity. P51450. Drosophila S2 Gal4-RORgamma UAS-luciferase reporter, 20 h. Potency, µM (doses to about 53.6 µM), for the others: at the top dose activity change, negative = inhibition, actives largely listed as inhibitors. 5.4% of 310,000 active; note: potency is the fitted concentration of half-maximal effect; nearly all actives have a fitted effect of over 60% in size
Target sequence (P51450 whole entry, looked up, the tested form may be a part): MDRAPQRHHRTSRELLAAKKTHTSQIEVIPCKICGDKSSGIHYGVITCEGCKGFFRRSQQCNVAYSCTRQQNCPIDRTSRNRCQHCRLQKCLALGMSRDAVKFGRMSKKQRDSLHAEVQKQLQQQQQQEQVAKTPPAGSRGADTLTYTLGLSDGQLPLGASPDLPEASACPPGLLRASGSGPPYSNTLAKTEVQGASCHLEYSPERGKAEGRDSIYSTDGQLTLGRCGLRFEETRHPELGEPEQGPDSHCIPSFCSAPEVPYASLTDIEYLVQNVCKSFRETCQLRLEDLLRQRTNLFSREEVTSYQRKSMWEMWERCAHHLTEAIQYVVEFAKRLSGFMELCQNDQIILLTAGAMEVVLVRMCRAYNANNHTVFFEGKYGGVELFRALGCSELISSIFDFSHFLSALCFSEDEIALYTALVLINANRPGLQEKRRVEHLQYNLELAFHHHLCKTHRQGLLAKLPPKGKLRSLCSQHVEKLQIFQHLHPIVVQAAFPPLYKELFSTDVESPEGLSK
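Stably transfected Drosophila Schneider cells are the test system, with ROR gamma fused to Gal4 and luciferase under UAS control; luminescence is read after 20 hr of 700 uM copper sulfate induction at ambient temperature.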
Gal4-VP16 FLuc: inhibits Gal4-VP16 luciferase reporter, ROR gamma counter-screen | Drosophila S2 Gal4-VP16 UAS-luciferase, luminescence, 20 h | Potency, µM (titrated, usually from 53.6 µM), inactives show at the top dose activity, negative = inhibition, usual class: inhibitors | 3.5% of 310,000 active;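 note: Gal4-VP16 expression switched on by copper sulfate through the metallothionein promoter; potency is the fitted concentration of half-maximal effect; nearly all actives have a fitted effect of over 50% in size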
TDP1 cell noCPT: qHTS for Inhibitors of human tyrosyl-DNA phosphodiesterase 1 (TDP1): qHTS in cells in absence of CPT; DT40 Tdp1-/- hTDP1 cells, no CPT, ATP luminescence, 48 h; Potency, µM (doses to about 46.2 µM), for inactives: at the top dose activity change, negative = growth inhibition, usual class: inhibitors; 15% of 420,000 active; note: potency is the fitted concentration of half-maximal effect; nearly all actives have a fitted effect of over 55% in size
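No-CPT arm: Tdp1-/-;hTDP1 DT40 cells (400/well) plus compounds, incubated ≥48 hr at 37 °C. Readout CellTiter-Glo luminescence.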
ELG1 repair inh: blocks ELG1-dependent DNA repair in HEK293T cells | 2.3% of 330,000 active | AID 504467 | HEK293T ELG1-luciferase reporter, luminescence, 16 h; DNA damage induced by 5-fluorouridine | Potency, µM (highest dose often 46.1 µM), without a hit: at the top dose activity change, negative = inhibition, most hits filed as inhibitors; note: potency is the fitted concentration of half-maximal effect; nearly all actives have a fitted effect of over 55% in size
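HEK293T cells expressing luciferase-tagged ELG1 (2,000/well) received 5-Fluorouridine plus compound or DMSO for 16 hr at 37 °C. Luciferase was read by ONE-Glo luminescence after 30 min at room temperature.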
DT40 TDP1 CPT: DT40-hTDP1 cell growth loss with CPT; chicken DT40 Tdp1-/-;hTDP1 cells + 20 nM CPT, ATP luminescence, 48 h; 12% of 420,000 active; Potency, µM (series often up to 46.2 µM), without a hit: at the top dose activity change, negative = growth inhibition, most hits filed as inhibitors; note: potency is the fitted concentration of half-maximal effect; nearly all actives have a fitted effect of over 55% in size
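Chicken DT40 Tdp1-/- cells stably complemented with human TDP1 were seeded at 400 cells/well in medium containing 20 nM camptothecin, exposed to pin-transferred compounds, and grown at 37 °C for at least 48 hr. Viability was read as ATP luminescence.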
* marks the source's active call; other numbers are inactive results; ? = inconclusive; / = not tested or not shown; [ ] = another dose, or the depositor's remark. Hits are enriched below; roughly 21% of the tested compounds scored in any of these assays. Unless noted, calls come from the whole dose curve; as a rule, active = well fitted curve in the direction sought with a large enough effect; inconclusive = small, poorly fitted or top-dose-only effect, or another doubt; inactive = no such curve, though single readings can be large; an effect the other way counts as inactive or inconclusive. % is set by controls: 0 for no effect and ±100 for the full control effect.

SMILES | IL1B secr inh | RORgamma inh | Gal4-VP16 FLuc | TDP1 cell noCPT | ELG1 repair inh | DT40 TDP1 CPT
CCOC(=O)C1=NN(c2ccc(C)cc2)C2(S1)SC(C(C)=O)=C(C)N2c1ccccc1 (stereo not drawn) | 7.6 | -22.0% | -2.9% | 20.6µM* | ? | ?
O=C(/C=C/c1ccccc1Cl)N1CCC(c2nc3ccccc3o2)CC1 | / | / | / | 20.6µM* | / | ?
COc1ccc2ccccc2c1CN1CCOc2ccc(CN3CCN(CCO)CC3)cc2C1 | / | / | / | ? | / | 10.3%[9.04 µM]
O=C(Nc1ccc(F)c(Cl)c1)c1cc(C2CCCCN2C(=O)C2CC2)on1 (stereo not drawn) | 3.9 | / | / | 14.6µM* | / | 25.9µM*
COc1ccccc1N1C(=O)CC(Sc2nc(C)cc(C)n2)C1=O (stereo not drawn) | 19.1 | 11.2µM* | -19.2% | 0.0% | 9.4% | -6.2%
COc1ccc2nc(NC(=O)c3cccs3)sc2c1 | -4.0 | 10µM* | ? | ? | ? | ?
COC(=O)[C@@]12C[C@@H](CC(=O)NCc3ccc(C)o3)C(=O)N(Cc3ccc4c(c3)OCO4)C1=CCC(C)(C)C2 | ? | / | / | 11.6µM* | / | 20.6µM*
COc1ccc(-c2nc3c(c(SCC(=O)Nc4ccccc4OC)n2)Cc2cccc(C)c2O3)cc1 | / | / | / | -3.9% | / | -7.5%
Cc1ccc(SCc2nc(-c3ccccc3)no2)cc1 | -2.5 | 33.5% | 21.4% | -13.7% | 18.6% | -8.9%
CC1CCN(S(=O)(=O)c2ccc(NC(=O)C3CSC4(C)CCC(=O)N34)cc2)CC1 (stereo not drawn) | -5.8 | / | / | 10.3µM* | -10.1% | ?
CN(C)c1ccc(C(=S)N2CCN(Cc3ccccc3)CC2)cc1 | -5.1 | 12.6µM* | -3.8% | ? | 6.8% | ?
CCOC(=O)N1CCc2cc(OC)c(OC)c3c2c1cc1cc(OC)c(OC)cc13 | 2.8 | / | / | 11.6µM* | / | ?
Cc1cc(C)n2c(Nc3ccccc3)c(-c3ccccc3)nc2n1 | / | / | / | ? | / | 16.4µM*
COc1ccc(CCN2CCCC(CN(C)Cc3cc(OC)ccc3OC)C2)cc1 (stereo not drawn) | ? | 0.0% | -7.7% | ? | -12.3% | ?
c1ccc(COc2cccc(-c3cc4nc(NCc5cccs5)ccn4n3)c2)cc1 | 27.8 | / | / | ? | / | ?
CC(C)(C)c1ccc(OCCC(=O)NC2=NCCS2)cc1 | 0.9 | 3.55µM* | 8.91µM* | ? | 11.1% | -23.0%
COc1cc2c(Cc3c4c5c(cc(OC)c(OC)c5c5c(OC)c(OC)ccc35)CCN4C)c3c4c(cc(OC)c(OC)c4c2cc1OC)CCN3C | / | -0.6% | 3.9% | -20.8% | / | -11.6%
CCN(CC)CCNC(=O)c1cc2c(=O)n(C)c3cc(Cl)ccc3c2s1 | / | / | / | 20.6µM* | / | ?
CCc1cccc2c(C(=O)C(NCCCOC)c3ccccc3)c[nH]c12 (stereo not drawn) | -3.0 | 31.0% | 14.6% | ? | 7.4% | ?
Cc1ccccc1C(=O)Nc1cccc(-c2ccc(N3CCOCC3)nn2)c1 | -11.7 | / | / | ? | ? | ?
CCOC(=O)C1(C)CCN1C(=O)c1cccc(OC)c1 (stereo not drawn) | 3.1 | / | / | -0.7% | / | 8.7%
CC(C)c1ccc(Nc2ccc(C(=O)O)cc2[N+](=O)[O-])cc1 | 31.9 | 9.9% | -8.0% | -3.5% | -6.4% | 0.1%
O=C(CCn1c(=O)c2cccn2c2cccnc21)N1CCN(c2ccccc2F)CC1 | / | / | / | 23.1µM* | / | ?
CCOC(=O)c1cc(C(=O)NC(C)c2ccccc2)c(=O)[nH]c1C (stereo not drawn) | 7.4 | 35.6% | -11.1% | -25.6% | -28.8% | -12.4%
O=C(N/N=C/c1c(O)ccc2ccccc12)c1cccnc1 | 195.0 | 10µM* | 12.6µM* | 1.03µM* | 3.66µM* | 1.16µM*
SMILES | IL1B secr inh | RORgamma inh | Gal4-VP16 FLuc | TDP1 cell noCPT | ELG1 repair inh | DT40 TDP1 CPT
CCCCCSc1nc(N2CCOCC2)c2c(c1C#N)CC(C)(C)OC2 | -12.7 | -15.4% | -11.6% | ? | -28.7% | -21.4%
COc1ccc(Cl)cc1NC(=O)CN(C)C(=O)CCc1nc2ccccc2c(=O)[nH]1 | 21.2 | / | / | -21.3% | ? | ?
CCc1cccc(CC)c1NC(=O)CCS(=O)(=O)c1ccc(Br)s1 | / | / | / | -1.2% | / | 0.2%
O=C(CSc1nnc(C2COc3ccccc3O2)o1)Nc1nccs1 (stereo not drawn) | 19.7 | ? | 22.4µM* | -26.3% | 4.4% | ?
CCOC(=O)[C@]12CCC=C1N(Cc1ccccc1)C(=O)[C@H](CC(=O)NCc1cccc3ccccc13)C2 | -15.5 | / | / | ? | / | ?
CCOc1ccccc1NC(=O)CN1C(=O)COc2ccc(S(=O)(=O)Nc3ccccc3)cc21 | / | / | / | 18.4µM* | / | 16.4µM*
Cc1ccc2c(c1)[C@H]1[C@H](CO2)[C@H](c2ccccc2)[C@]2(C)C(=O)Nc3cc(Cl)ccc3C(=O)N12 | -21.0 | / | / | 20.6µM* | -16.2% | ?
COc1ccc(-c2nc3nc(C)cc(=O)n3[nH]2)cc1 | 5.9 | -12.9% | -8.7% | -3.6% | 12.5% | 1.2%
Cc1ccc2c(c1)[C@H]1[C@H](CO2)[C@H](c2ccccc2)[C@]2(C)C(=O)Nc3ccc(F)cc3C(=O)N12 | -61.3* | / | / | 20.6µM* | / | 20.6µM*
CS(=O)(=O)N(CC(=O)NCc1ccco1)c1ccc(OCc2ccccc2)cc1 | -7.8 | 16.6% | -11.3% | -5.0% | ? | -4.9%
CCOc1ccc(S(=O)(=O)N2CCN(C(=O)c3cc4ccccc4o3)CC2)cc1 | ? | / | / | 20.6µM* | ? | 20.6µM*
N/N=C(\Cc1cscn1)c1ccc(O)cc1O | 4.8 | 11.2% | -9.1% | ? | 23.1µM* | -7.9%
Cc1noc(Cn2c(=O)c3ccccc3n(CC(=O)Nc3ccc(F)cc3F)c2=O)n1 | / | / | / | -4.8% | / | ?
C[C@H]1CCC(=O)N([C@H](COc2ccccc2)Cc2ccccc2)CC1 | -4.1 | -8.8% | -11.4% | 16.4µM* | ? | 18.4µM*

Compound activity (PubChem)
